“And” between values parts separate entries of the source, which are not always exact repeats. Equal values may be shown once.
assay: sensitizers of A549 cells to miR-34 induction, primary screen, imaging, A549 dox-inducible miR-34, nuclei and caspase counts (AID 1347080); details: A549 miR-34 inducible, Hoechst nuclei count, 48 h; measured here: relative caspase fold change +Dox/-Dox; also: test concentration not given here

Going from `C=C(C)[C@H]1O[C@H]2CC[C@@]3(C)[C@@](O)(CC[C@H]4[C@@H]5OC(C)(C)[C@H]6C[C@@H]7C(=C)Cc8c(Cl)cc9[nH]c(c5c9c8[C@@]76O)[C@@]43C)[C@]23O[C@@H]3[C@H]1O` to `CC(C)(O)[C@H]1O[C@H]2CC[C@@]3(C)[C@@](O)(CC[C@H]4Cc5c([nH]c6ccccc56)[C@@]43C)C2=CC1=O`, the fold change rises from 1.48 to 1.67.

Going from `CCCCC/C=C\C/C=C\C/C=C\C/C=C\CCCC(=O)NC[C@H](C)O` to `CCCCC/C=C\C/C=C\C/C=C\C/C=C\CCCC(=O)N[C@@H](C)CO`, the fold change falls from 1.04 to 0.734.

Going from `C=C(C)[C@@H]1CCC(C)=C[C@H]1c1c(O)cc(O)cc1CCCCC` to `C=C(C)[C@@H]1CCC(C)=C[C@H]1c1c(OC)cc(CCCCC)cc1OC`, the fold change falls from 1.35 to 1.03.

Compared with `C[C@]12CCC3c4ccc(OC(=O)N(CCCl)CCCl)cc4CCC3C1CC[C@@H]2O` (stereo not given in full), `CCCCCCC(=O)O[C@H]1CC[C@H]2[C@@H]3C[C@@H](O)C4=CC(=O)CC[C@]4(C)[C@H]3CC[C@]12C` is lower in fold change: 0.867 for the first, 0.446 for the second.

Going from `CCOC(=O)CN1C(=O)CC(C[C@@H](O)C2C[C@@H](C)C[C@H](C)C2=O)CC1=O` (stereo not given in full) to `CCCC[C@H]1C(=O)O[C@H](C)[C@H](NC(=O)c2cccc(NC=O)c2OC)C(=O)O[C@@H](C)[C@@H]1OC(=O)CC(C)C`, the fold change falls from 1.21 to 0.897.

First: c1cc2ccsc2c(N2CCNCC2)n1
Second: Clc1ccc(C2CC3CCC2N3)cn1 (stereo not given)
The fold change of the first is lower: 0.656 for the first, 1.19 for the second.

Compared with `CCCCC/C=C\C/C=C\C/C=C\C/C=C\CCCC(=O)NC1CC1`, `CCCCC/C=C\C/C=C\C/C=C\C/C=C\CCCC(=O)NCCCC(=O)O` is higher in fold change: 0.962 for the first, 1.25 for the second.

Going from `C[C@@]1(CO)[C@H](O)CC[C@@]2(C)[C@H]1CC[C@H]1C[C@@H]3C[C@@]12CC[C@]3(O)CO` to `CC1(O)C[C@@]23C[C@@H](O)[C@@]4(O)[C@@H](C[C@H](O)C4(C)C)[C@](C)(O)[C@@H]2CCC1[C@H]3O` (stereo not given in full), the fold change rises from 0.966 to 1.15.

First: COc1cc(CNC(=O)CCCCCCC(C)C)c(I)cc1O
Second: CCCCCCCC/C=C\CCCCCCCC(=O)N[C@H](C)CO
The fold change of the first is lower: 0.817 for the first, 1.87 for the second.

Going from `CN=C(NS(=O)(=O)c1ccc(Cl)cc1)N1C[C@@H](c2ccccc2)C(c2ccc(Cl)cc2)=N1` to `O=C(NCCN1CCC2(CC1)C(=O)NCN2c1ccccc1)c1ccc2ccccc2c1`, the fold change rises from 0.468 to 1.81.

Going from `C=C(C)[C@@H]1CCC(C)=C[C@H]1C1=C(O)C(=O)C(CCCCC)=CC1=O` to `CCCCCCC(C)(C)c1cc(OC)c2c(c1)OC(C)(C)[C@@H]1CC=C(C)C[C@@H]21`, the fold change falls from 0.935 to 0.441.

First: CCCCC/C=C\C/C=C\C/C=C\C/C=C\CCCC(=O)Nc1cccc([N+](=O)[O-])c1
Second: CCCCC/C=C\C/C=C\C/C=C\C/C=C\CCCC(=O)Nc1cccc(O)c1
The fold change of the first is higher: 0.782 for the first, 0.281 for the second.

First: CCCN(CCCN)N(O)N=O
Second: CCCCC/C=C\C/C=C\C/C=C\C/C=C\CCCC(=O)NCC(O)CC(=O)O (stereo not given)
The fold change of the first is lower: 0.825 for the first, 1.27 for the second.

Compared with `O[C@H]1[C@H]2[C@H](O)CCCN2C[C@H]1O`, `CCN1C[C@@]2(COC)C3[C@@H](OC)[C@H]4[C@H]1C3([C@@H]1C[C@@]3(O)[C@H](OC(=O)c5ccccc5)[C@@H]1[C@]4(OC(C)=O)[C@@H](O)[C@@H]3OC)[C@H](OC)C[C@H]2O` is higher in fold change: 1.17 for the first, 1.45 for the second.

Going from `CO[C@@H]1C[C@@H](C[C@H]2CC[C@H](C)[C@H]([C@@H](C)C(=O)O)O2)O[C@]2(O[C@](C)([C@H]3CC[C@@](C)([C@@H]4O[C@@H]([C@H]5O[C@@](O)(CO)[C@H](C)C[C@@H]5C)C[C@@H]4C)O3)C[C@H]2C)[C@@H]1C` to `COC[C@H]([C@@H](O)[C@@H](O)C(=O)NCC[C@@H](C)c1nc(/C=C/C[C@H]2OC3(C[C@H](O)[C@H]2C)OC([C@@H](C[C@@H](O)[C@@H](C)[C@@H](O)[C@@H](C)/C=C(C)/C(C)=C/C=C/C(C)=C\C#N)OC)[C@@H](OP(=O)(O)O)C3(C)C)co1)N(C)C` (stereo not given in full), the fold change falls from 1.75 to 1.44.

Going from `COC(C/C=C/C=C/CC/C=C\CC(C)/C=C\C(=C/C(=O)O)CC(=O)O)/C(C)=C\C=C(/C)C(=O)O` (stereo not given) to `O=C(CCC/C=C\C[C@@H]1[C@@H](/C=C/[C@@H](O)COc2cccc(C(F)(F)F)c2)[C@H](O)C[C@@H]1O)NC(CO)CO`, the fold change falls from 1.25 to 0.862.

In the case of `CCCCCCCCCC(=O)OC[C@H](COP(=O)([O-])OCC[N+](C)(C)C)OC(=O)CCCCCCCCC`, the fold change was 0.797.

With `N[C@H]1C[C@@H]1c1ccccc1` the fold change was 1.15 and 1.49.
In the case of `CCCCC/C=C\C/C=C\C/C=C\C/C=C\CCCC(=O)NCc1ccc(O)c(OC)c1`, the fold change was 1.08 and 0.996.

Source: PubChem BioAssay
